Source: ChEMBL document CHEMBL4513216, “Probing the Open Global Health Chemical Diversity Library for Multistage-Active Starting Points for Next-Generation Antimalarials” (ACS Infect Dis, 2020)
Screen size: about 69,000 compounds; about 8,600 (12%) showed an effect of 50% or more. This excerpt belongs to a sample that is enriched for strong results.

The molecules below were run on Plasmodium berghei (assay: Screen against P. berghei liver stage (PbLuc), transformed with Luciferase, at 10uM). Settings: tested at 10 uM.
Assay type: functional, HepG2

Point of comparison: `Cc1noc(C)c1S(=O)(=O)N1CCC(n2cccn2)CC1`, INHIBITION -25.4%. Against it:
- Cc1nc(C2CCCN2CC(=O)N2CCc3ccccc32)no1 (stereo not drawn) — higher, 46.2%
- COCCN(C)C(C(=O)O)c1ccc(F)c(C)c1 (stereo not drawn) — higher, 14%
- COc1cccc(CN2CCOC(c3cnccn3)C2)c1F (stereo not drawn) — higher, -18.9%
- O=C(N1CCOCC1)[C@@]12CCO[C@@H]1CCN(C1CCCC1)C2 — higher, 8.67%
- CN(Cc1ccncc1)C(=O)[C@H]1CSCN1C(=O)OC(C)(C)C — higher, -12.1%
- O=C1NC(c2ccccc2)=N[C@@]12CC[C@@H]1CN(S(=O)(=O)C3CC3)C[C@@H]12 — higher, 76.4%
- O=C1NC(c2ccccc2)=N[C@@]12CC[C@@H]1CN(Cc3ccccc3)C[C@@H]12 — higher, -21.3%
- O=C1NC(c2ccccc2)=N[C@@]12CC[C@@H]1CN(CC3CCOCC3)C[C@@H]12 — higher, 2.74%
- CC(C)NC(=O)C1CCN(c2snc3ccccc23)CC1 — higher, -15.5%
- COCCN(Cc1noc(-c2ccc(OC)cc2)n1)C1CC1 — higher, 15.5%
- COc1ccc(CN(Cc2cc(C)no2)C2CC2)cc1 — higher, 92.2%
- COc1ccc(CN(Cc2nc(C)no2)C2CCCCC2)cc1OC — higher, 14.4%
- Cc1cc(CN(Cc2ccccc2)C2CC2)on1 — higher, 33.7%
- Cc1ccc(CN(Cc2cc(C)no2)C2CC2)cc1 — higher, 53.2%
- Cc1cc(CN(C2CC2)C(C)C(C)C)on1 (stereo not drawn) — higher, -21.8%
- O=C(Nc1cnc2n1CCCC2)C1CCNCC1 — higher, 18.7%
- O=C(NCC1CC1)[C@@H]1CCO[C@@H]2CCN(Cc3ccc(F)cc3)C[C@H]21 — higher, -10.3%
- Cc1cnn(CC2CCCN2C(=O)c2ccc3c(c2)nnn3C)c1 (stereo not drawn) — higher, 23.2%
- C=Cc1cccc(CN2C[C@@H]3CC[C@H]2CN(Cc2c(C)noc2C)C3)c1 — higher, -19.2%
- CN(C)C(=O)N1CCOCC2(CCN(c3ncccn3)C2)C1 (stereo not drawn) — higher, -5.29%
- CN1CCc2c(C#N)c(NCc3ccncc3)n3cnnc3c2C1 — higher, 10.1%
- CN1CCc2c(C#N)c(NCc3cccnc3)n3cnnc3c2C1 — higher, 53.2%
- CC(C)CCNc1c(C#N)c2c(c3nncn13)CN(C)CC2 — higher, 60.7%
- COCCNc1c(C#N)c2c(c3nncn13)CN(C)CC2 — higher, 32.5%
- CN1CCc2c(C#N)c(NCc3ccccc3)n3cnnc3c2C1 — higher, 24.2%
- CN1CCc2c(C#N)c(NCCc3ccccc3)n3cnnc3c2C1 — higher, 60.7%
- CN1CCc2c(C#N)c(NCc3ccco3)n3cnnc3c2C1 — higher, 19.7%
- CN1CCc2c(C#N)c(NCCCO)n3cnnc3c2C1 — higher, 32.5%
- CN1CCc2c(C#N)c(NCCN3CCOCC3)n3cnnc3c2C1 — higher, 35%
- Cc1ncsc1CN1C[C@@H]2COC[C@]2(C(=O)NC(C)C)C1 — higher, 18.6%
- COc1ccc(CC(=O)N2Cc3nccn3CC(CN(C)C)C2)cc1 (stereo not drawn) — higher, 6.72%
- CC(NC(=O)NCc1ccoc1)c1ccc2c(c1)CC(=O)N2 (stereo not drawn) — lower, -55.4%
- CCOc1cccc(CNC2CCCN(Cc3noc(C)n3)C2)c1 (stereo not drawn) — higher, 47%
- COCCN1CCCC12CCN(Cc1cncn1C)CC2 — higher, 49.1%
- COCCn1cncc1CN1CCC(C(C)=O)(c2ccccc2)CC1 — higher, 50.7%
- COCCn1cncc1Cn1ncc2ccccc2c1=O — higher, 13%
- CC(C)CN(CC(O)c1ccc(F)cc1)C(=O)c1cnsn1 (stereo not drawn) — higher, -24.9%
- O=C(CO)N1C[C@@H]2CC[C@H]1CN(C1Cc3ccccc3C1)C2 — higher, 25.4%
- Cc1noc(CN2C[C@@H]3CC[C@H]2CN(C2Cc4ccccc4C2)C3)n1 — higher, 30.9%
- CCc1cc(CN2C[C@@H]3CC[C@H]2CN(C2Cc4ccccc4C2)C3)on1 — higher, 57.1%
- Cc1nnc(CN2C[C@@H]3CC[C@H]2CN(C2Cc4ccccc4C2)C3)o1 — higher, 66.1%
- Cc1cc(CN2C[C@@H]3CC[C@H]2CN(C2Cc4ccccc4C2)C3)on1 — higher, 64.5%
- CSCC(=O)N1C[C@@H]2CC[C@H]1CN(C1Cc3ccccc3C1)C2 — lower, -69.3%
- COCCOCC(=O)N1C[C@@H]2CC[C@H]1CN(C1Cc3ccccc3C1)C2 — lower, -62.1%
- CCc1noc(CN2C[C@@H]3CC[C@H]2CN(C2Cc4ccccc4C2)C3)n1 — higher, 12.8%
- CN(C)C(=O)N1C[C@@H]2CC[C@H]1CN(C1Cc3ccccc3C1)C2 — lower, -57.9%
- O=C1COC2(CCN(C(=O)c3ccco3)CC2)CN1Cc1ccccn1 — higher, 28.2%
- CCn1cc(-c2n[nH]c(=O)n2-c2ccc(OC)c(OC)c2)c(C)n1 — higher, 41.4%
- CCn1ccc2ccnc(CC3CN(C(=O)Cn4ccnc4C)C3)c21 — higher, 6.26%
- CCc1nccn1C1CCCN(C(=O)c2ccc3nnc(C)n3c2)C1 (stereo not drawn) — higher, -6.44%
- COc1c(NS(=O)(=O)c2ccc(F)c(C)c2)c(C)nn1C — higher, 29.6%
- Cc1ccc(S(=O)(=O)Nc2c(C)nn(C)c2C)cc1C — higher, 45.7%
- COc1c(NS(=O)(=O)c2ccc(C)c(C)c2)c(C)nn1C — higher, 51.1%
- CCN1CCC(N2CCC(c3nc(C)cc(C)n3)C2)CC1 (stereo not drawn) — higher, 23.9%
- CN(C)C(=O)C1CCCN1CCCNC(=O)c1ccccc1Cl (stereo not drawn) — higher, 42.5%
- CC(C)(C)c1oc(C(N)=O)cc1CN1CCCCC1CN1CCOCC1 (stereo not drawn) — higher, 48.5%
- CC(C)(C)c1oc(C(N)=O)cc1CN1CCOC(C(F)(F)F)C1 (stereo not drawn) — higher, 22.5%
- CC(C)(C)c1oc(C(N)=O)cc1CN1CCCCC(N)C1 (stereo not drawn) — higher, 51.8%
- Cc1ccc(OCCCNC(=O)C(C)Sc2nncn2C)cc1 (stereo not drawn) — higher, 50.8%
- CC(C(=O)NCCOc1ccc(F)cc1)n1cncn1 (stereo not drawn) — lower, -44.3%
- CC(Sc1nncn1C)C(=O)NCCCOc1ccc(F)cc1 (stereo not drawn) — higher, 51.7%
- Cc1cc(C)cc(OCCN(C)C(=O)NC(C)c2nncn2C)c1 (stereo not drawn) — higher, 21.5%
- CC(NC(=O)NCCOc1ccc(F)c(F)c1)c1nncn1C (stereo not drawn) — higher, 0.0932%
- CC(NC(=O)N(C)CCCOc1ccc(F)cc1)c1nncn1C (stereo not drawn) — higher, -20%
- Cc1ccc(OCCNC(=O)C(C)n2cncn2)cc1 (stereo not drawn) — higher, 8.47%
- Cc1cc(C)cc(OCCNC(=O)C(C)Sc2nncn2C)c1 (stereo not drawn) — higher, 53.6%
- Cc1ccc(OCCCNC(=O)NC(C)c2nncn2C)cc1 (stereo not drawn) — higher, 38.7%
